Source: PubChem BioAssay (NCI)
The panel holds about 79,000 compounds, 15% with a hit somewhere; the sample as a whole holds those more often. A number with no mark means an inactive call. Calls of active or inactive are those of the source. Rule as the data show it: active = growth inhibition above about 70%; inactive = the rest. *1 amine or outer side, *2 acyl side, *3 side chain or, on linkers, in order; H or OH if unused. Where a SMILES comes first, the peptide text is derived from it. Bridges are numbered along the chain shown (N, C = ends). Roman numbers before positions name the chains, in order. [ ]: non-standard residue; d: D form. Actinocin(9to1) = Cc1c2oc3c(C)ccc(C(=O)[*:1])c3nc-2c(C(=O)[*:2])c(N)c1=O; NMeT = CN[CH](C(=O)O)[CH](C)O; Sar = CNCC(=O)O

Assays:
[1] = NCI Yeast Anticancer Drug Screen. Data for the rad50 strain (AID 155);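 also: 0% = growth of vehicle-only cultures of the same strain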; conditions: S. cerevisiae rad50 strain growth inhibition; at 50.0 µM; hits give high values
Outline: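 Relative growth inhibition (compound vs vehicle) was measured in yeast with a defined repair-gene alteration.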

[2] = NCI Yeast Anticancer Drug Screen. Data for the mec2-1 strain (AID 157); conditions: S. cerevisiae mec2-1 strain, at 50.0 µM, hits give high values
Outline: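 Growth inhibition is read against vehicle-treated controls after compound exposure of the mec2-1 yeast strain, which is defective in DNA damage repair or cell cycle control.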

[3] = NCI Yeast Anticancer Drug Screen. Data for the sgs1 mgt1 strain (AID 161);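 also: 0% = growth of cultures given vehicle only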; conditions: S. cerevisiae sgs1 mgt1 strain, at 50.0 µM, hits give high values
Outline: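 Yeast cells carrying a defined DNA-repair defect were exposed to test compounds. Growth inhibition was measured relative to vehicle-treated controls.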

[4] = NCI Yeast Anticancer Drug Screen. Data for the cln2 rad14 strain (AID 165);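 also: 0% = growth equal to vehicle treated cultures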; conditions: S. cerevisiae cln2 rad14 strain, at 50.0 µM, hits give high values
Outline: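 Growth inhibition, relative to vehicle-treated controls, is the read-out. The test organism is a yeast strain with defined genetic alterations, cln2 rad14.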

[5] = NCI Yeast Anticancer Drug Screen. Data for the bub3 strain (AID 167); conditions: S. cerevisiae bub3 mutant strain, at 50.0 µM, hits give high values
Outline: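 Screening used yeast with an engineered genetic alteration affecting cell cycle control. Compound-exposed cultures were compared with vehicle cultures, and reduced growth was taken as inhibition.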

[6] = NCI Yeast Anticancer Drug Screen. Data for the mlh1 rad18 strain (AID 175); conditions: S. cerevisiae mlh1 rad18 strain growth inhibition; at 50.0 µM; hits give high values
Outline: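 Cells of a genetically altered yeast strain, deficient in DNA damage repair, were treated with compound. Their growth was then compared with that of vehicle-treated cultures to give inhibition.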

| SMILES | growth inhibition [1] | growth inhibition [2] [%] | growth inhibition [3] [%] | growth inhibition [4] [%] | growth inhibition [5] [%] | growth inhibition [6] |
| --- | --- | --- | --- | --- | --- | --- |
| Cc1c2oc3c(C)ccc(C(=O)NC4C(=O)NC(C(C)C)C(=O)N5CCCC5C(=O)N(C)CC(=O)N(C)C(C(C)O)C(=O)OC4C)c3nc-2c(C(=O)NC2C(=O)NC(C(C)C)C(=O)N3CCCC3C(=O)N(C)CC(=O)N(C)C(C(C)O)C(=O)OC2C)c(N)c1=O (stereo not given) (I: TVP[Sar][NMeT] / II: TVP[Sar][NMeT]; ester I:1-I:C, II:1-II:C; linker I:N-II:N via Actinocin(9to1); configuration not given here) | 19.4% | -21 | -3.3 | 31.3 | -5.3 | -52.5% |
| Nc1nnc(CCCCCCCc2nnc(N)o2)o1 | -6.25% | 12.6 | 3.45 | 7.5 | 6.85 | 13.2% |
| COc1cc(/C=C2\N=C(C)OC2=O)ccc1O | -2.8% | -6.5 | 5.7 | -65.5 | 2.95 | 2.05% |
| N#CCCn1nc(SC2CCCCC2)c(=O)[nH]c1=O | -4.05% | 1.95 | 2.45 | 32.3 | 4.75 | 4.3% |
| CN(C)C(=O)c1cccnc1 | 0.25% | -4.25 | -4.8 | 27.1 | -18.2 | -2.35% |
| COc1ccc(C2=C(Cl)c3cc(OC)c(OC)cc3C2=O)cc1OC | 0.75% | -7.1 | -7.05 | -18.9 | -9.85 | 2.4% |
| CCN(CC)CCCNc1nc2ccccc2c2[nH]c3ccc(OC)cc3c12 | -37.4% | -26.2 | -41.9 | -36.8 | -40 | -28.2% |
| Cc1ccc(N=C=S)cc1Cl | 6.75% | 9.65 | 32.4 | 6.55 | 15.8 | 27.9% |
| COC(=O)/C=C(\C(=O)OC)C(C(=O)c1ccccc1)=P(c1ccccc1)(c1ccccc1)c1ccccc1 | -9.95% | 8.7 | -4.2 | -26.5 | 3.55 | 1.15% |
| COc1cc(CC2c3cc(OC)c(OC)cc3CC[N+]2(C)C)c(Oc2cc(CC3c4cc(OC)c(OC)cc4CC[N+]3(C)C)ccc2OC)cc1OC (stereo not given) | 8.35% | 10.1 | -0.85 | -4.45 | -6.05 | 28.6% |
| CSC(C(OC(C)=O)C(OC(C)=O)C(OC(C)=O)C(COC(C)=O)OC(C)=O)n1cnc2c(=S)nc[nH]c21 (stereo not given) | 26.4% | -12.4 | -11.6 | 13.2 | -0.45 | 1.95% |
| O=c1nc(Oc2ccccc2)nc2ccc(Cl)nn12 | 3.4% | 31.4 | 6.95 | 5.7 | 40.9 | 3.1% |
| OC/C=C(\I)CCCOCOCc1ccccc1 | -14.4% | -4.35 | -7.35 | -18.4 | -10.5 | -36.2% |
| CNC(=O)Nc1ccc(C(=O)OCC(C)C)cc1 | 6.4% | 8.7 | 12.9 | -34.1 | -22.1 | 7.45% |
| CC(=O)Nc1ccccc1-c1nc2cccnc2[nH]c1=O | -9.6% | 6.15 | 2.65 | -5.35 | -1.85 | -11.9% |
| CC1CCCC(C)C1CO (stereo not given) | 3.65% | -31.6 | 7.75 | 22.7 | -17.8 | 15.8% |
| CSC(=NNC(N)=O)SC | 4.4% | -2.8 | 1.2 | -14.2 | -9.7 | 5.4% |
| C=CC/C=C/CCC | 34.6% | -2.7 | -7.85 | -21.8 | -2.4 | -9.7% |
| CCCCOCCOC(=O)C(C)O (stereo not given) | 18.9% | 13.7 | 11.9 | 6.6 | -1 | 6.4% |
| CCCNS(=O)(=O)c1nc2ccccc2s1 | -26% | -15.2 | -5.6 | -22.1 | 2.65 | -20.8% |

| SMILES | growth inhibition [1] | growth inhibition [2] [%] | growth inhibition [3] [%] | growth inhibition [4] [%] | growth inhibition [5] [%] | growth inhibition [6] |
| --- | --- | --- | --- | --- | --- | --- |
| CCC(C(=O)O)=C1CCCCC1 | 11.1% | -8.15 | -0.35 | 9.15 | 5.85 | -3.9% |
| O=C(CCBr)OCCC1CCCCC1 | -1.95% | -2.45 | -0.8 | -16.1 | -7.05 | 5.6% |
| CCCCCCC(C)(O)C(C)O (stereo not given) | 27.8% | 8.5 | 24.2 | 14.9 | 12.2 | 9.2% |
| CC1CNC(=O)NC1=O.O.O.[NH2-].[NH2-].[Pt+4] (stereo not given) | 7.55% | 11.2 | -0.75 | -51 | -5.95 | -5.85% |
| CCN(CC)CCCC(C)Nc1nccc(/C=C/c2ccc(Cl)cc2)n1 (stereo not given) | 9.9% | 16.3 | 28.9 | -1.1 | 14 | 41.7% |
| COc1ccccc1NC(=S)N/C=C(\C#N)c1nc2ccccc2s1 | -28.4% | 5.95 | -8.9 | 3.45 | 2.3 | -3% |
| CCCCC(CC)(CC(=O)O)CC(=O)O | 10.4% | 9.85 | 12.3 | -14.8 | 7.85 | 7.1% |
| CCCCC(=O)c1ccc2ccccc2c1O | 6.9% | -6.35 | 3.9 | -18 | -6.3 | 6.8% |
| O=C(c1ccc(Cl)cc1)c1ccc2ccccc2c1 | -5.3% | -8.6 | 5.35 | -3.4 | 7.8 | 4.1% |
| CCN(CC)CCCNc1cc(OC)c(Cl)c2cccnc12 | 22.2% | 9.1 | 38 | 35.9 | -19.8 | 28.7% |
| CC(=O)CC(=O)NCc1ccc2c(c1)OCO2 | -17.4% | -9.2 | -16.3 | 3.75 | -15.1 | -11.8% |
| CCC(C)C/C(C)=N\NC(N)=O (stereo not given) | 1.75% | 0.1 | 3.1 | 9.2 | -4.75 | 6.25% |
| O=S(=O)(Cc1ccccc1)C(I)c1ccccc1 (stereo not given) | 82.2% (active) | 55.9 | 65.5 | 51 | 60.7 | 73% (active) |
| CCC(C)OC(=O)/C(Br)=C1/OC(=O)c2ccccc2-c2ccccc21 (stereo not given) | -1.55% | -15.8 | -0.35 | -13.4 | -42.5 | -7.2% |
| CC1=CNNc2ccccc21 | -2.6% | 1.45 | -4.6 | 8 | -14.4 | 5.1% |
| OCC12OCC(O1)C(O)C(O)C2O (stereo not given) | -14.6% | 2.2 | 1.35 | -9.35 | -4.05 | -16.8% |
| N#CC1NCNC1N (stereo not given) | 0.2% | 0.65 | -6.6 | 1.15 | -1.25 | -16.8% |
| CCCCCC(/C=N/Nc1ccccn1)=C\c1ccccc1 | -0.25% | -2.1 | 3.9 | -18.2 | -17.4 | -17.4% |
| COC(=O)c1c(OC)cc2cc3c(c(O)c2c1C)C(=O)C1(O)C(=O)C=C(OC)C(OC(=O)CC(C)N)=C1C3=O (stereo not given) | 26.1% | 1.05 | 24.2 | 25.9 | 22.9 | 33% |
| C=C1c2[nH]c3ccccc3c2CC(C(=O)O)N1C(O)c1ccc(S(=O)(=O)O)cc1 (stereo not given) | 11.5% | -7.95 | -3.5 | -45.6 | -8.05 | 3.75% |
